SMILES strings stand for the structures. The whole screen tested about 340,000 compounds, of which about 2,500 (0.74%) were called active. This is one part of a sample in which actives are shown more often than they occur. Values without a mark were called inactive.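 The calls were made as follows: active = inhibition above about 55% (limit read from the data); inactive = the rest.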

The nature of the assay: blockers of Gli reporter signaling – luciferase luminescence, Sufu-KO-LIGHT cells, uHTS, primary screen (AID 588413).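 Also: 0% = DMSO-treated cells and 100% = wells with medium but no cells.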 The following applies: Sufu-KO-LIGHT fibroblasts, at 5 µM, stronger effect = higher value.
By inhibition is commonly meant the relative decrease from the control value, in per cent. Regarding `NC(=O)c1ccc(N2CCCC2)nc1`, the inhibition was 1.14%. With `FC(F)(F)c1cccc(N/N=C/c2ccccc2)c1`, the inhibition is 2.85%. For `CN1CCN(c2cc(=O)n(-c3ccc(Cl)cc3)c(=O)[nH]2)CC1`, the inhibition was 7.35%. To `Cc1oc2c(c1C(=O)N1CCOCC1)C(=O)c1ccccc1C2=O` belongs 87% (active). With `CCCCN(C(=O)c1ccc(S(=O)(=O)N2CCOCC2)cc1)C1CCS(=O)(=O)C1` (stereo not given), the inhibition was 0.87%. `Cc1ccc(-c2ccc(=O)n(CC(=O)NCCCN3CCCCC3)n2)cc1`: the inhibition is 5.01%.

With `O=C(CN1CCCCC1)NC(=O)Nc1ccccc1F`, the inhibition was -7.73%.

Take `O=C(C[C@H]1C/C=C\C[C@@H](NC(=O)OCC2c3ccccc3-c3ccccc32)C(=O)O[C@@H](c2ccccc2)CNC1=O)N[C@H](CO)Cc1ccccc1`: the inhibition was 60.2% (active). On to `COCCN(C(=O)COC(=O)Cc1cccc(OC)c1)c1c(N)n(Cc2ccccc2)c(=O)[nH]c1=O`, for which the inhibition was -12.3%.

As for `COCCCNC(=S)N1CCCC(c2nc3cc(C)c(C)cc3[nH]2)C1` (stereo not given), the inhibition is 15.7%. To `C=CCNC(=O)COc1coc(CN2CCN(Cc3ccccc3)CC2)cc1=O` belongs 3.43%; to `CC(=NNC(=S)N1CCCCCC1)c1ccccn1`, 63.6% (active); to `Cc1nn(Cc2ccc(F)cc2)c(C)c1NC(=O)c1noc2c1CCc1ccccc1-2`, 6.19%. In the case of `CC(OC(=O)c1ccc([N+](=O)[O-])cc1)C(=O)NCC1CCCCC1` (stereo not given) it was 6.02%; in that of `CCc1ccc(CNC(=O)C2CCCN(c3nc4ccccc4o3)C2)cc1` (stereo not given), 5.09%; in that of `CC(=O)OCC(COC(C)=O)OC(C)=O`, -14.9%. In the case of `COc1ccc(S(=O)(=O)Nc2ccccc2C(=O)N2CCCC2)cc1C` it was -10.7%.

Consider `CCCn1cc(S(=O)(=O)c2ccc(C)cc2)c(=O)c2cc(OCC)ccc21`, for which the inhibition is 32.4%. To `COc1ccc(CNC(=O)CN(c2ccc(OC)c(Cl)c2)S(=O)(=O)c2ccc(C)cc2)cc1` belongs -11.6%; to `CC(=O)c1cc(NC(=O)c2ccccc2)c(=O)oc1/C=C/N(C)C`, 8.24%. In the case of `CCOc1ccc(S(=O)(=O)NCc2ccc3c(c2)OCO3)cc1C` it was -7.28%; in that of `O=C(COc1cccc(Cl)c1)NCc1ccccc1`, 5.34%. Regarding `COc1ccc(N2C(=O)/C(=C\c3ccco3)N=C2SCC(N)=O)cc1Cl`, the inhibition is 5.71%. For the compound `CCN(CC(=O)Nc1cc(Cl)ccc1C)C(=O)CSCc1ccc(C)cc1`, the inhibition is 62.8% (active). To `O=C(O)CCCCCCCCc1cn(CN2C(=O)c3ccccc3C2=O)nn1` belongs -12.6%.

For the compound `CSc1ncccc1C(=O)NCc1ccccc1Cl`, the inhibition is -8.35%. To `Cn1nccc1C(=O)NC1CCCc2c1cnn2-c1ccc(F)cc1F` (stereo not given) belongs 73% (active); to `COc1cccc(NC(=S)NC(=O)c2c(Cl)c(C)nn2C)c1`, -24.8%; to `O=C1C(Cl)=C(N2CCOCC2)C(=O)N1c1ccccc1`, 0.4%.

Regarding `COc1ccc(CC(=O)NC(C)c2ccc(Cl)c(Cl)c2)cc1S(=O)(=O)N1CCOCC1` (stereo not given), the inhibition is -4.33%. For `CC(=O)c1ccc(S(=O)(=O)NCCC(=O)N2CCN(c3ccccn3)CC2)cc1`, the inhibition is -5.24%.

Turning to `COc1ccc2cc(C3=CC(=O)C[C@H](c4ccc5c(c4)OCO5)C3)ccc2c1`, the inhibition was -5.21%. To `O=S(=O)(Nc1ccc2nc(N3CCOCC3)sc2c1)c1ccccc1` belongs -64.9%. Turning to `COc1ccc(N2CCN(C(=O)C3CCN(S(=O)(=O)c4ccc(C)cc4)CC3)CC2)cc1`, the inhibition was 18.7%. In the case of `CCC(NC(=O)C1CCCC1)c1ccc(C)cc1` (stereo not given) it was -10.2%; in that of `COC(=O)Cc1[nH]n(-c2nc3ccccc3s2)c(=O)c1C(C)=Nc1ccc(OC)cc1`, 79.5% (active). In the case of `CC[n+]1c(C)n(-c2ccccc2)c2ccc(NC(C)=O)cc21`, the inhibition is 76.3% (active). For the compound `CC/C(O)=C1\C(=O)CC(C)(C)CC1=NCCc1nc2ccccc2[nH]1`, the inhibition is 25.2%.

Consider `COc1c(O)ccc2c1CN1CCc3cc4c(cc3C1C2)OCO4` (stereo not given), for which the inhibition was -25.1%. On to `COc1ccc(C(=O)NC2CCCc3c2cnn3-c2cccc(C)c2C)c(OC)n1` (stereo not given), for which the inhibition was 57% (active). Consider `CCc1ccc2nc(N(CCCN(C)C)C(=O)c3ccc4c(c3)OCCO4)sc2c1`, for which the inhibition is 11.7%. In the case of `CNS(=O)(=O)c1ccc(NC(=O)C2CC(=O)N(c3ccc(Cl)cc3)C2)cc1` (stereo not given) it was -4%.

As for `Cc1nnc(SCC(=O)Nc2cccc(N)c2)n1-c1ccccc1`, the inhibition was -28.9%.

On to `CCCN(CCC)C(=S)Nc1cc(C(=O)OC)ccc1C(=O)OC`, for which the inhibition is 1.47%.

Take `COc1ccc(OC)c(/C=N/NC(=O)CSc2nnc(C)n2-c2ccccc2)c1`: the inhibition was -2.67%. In the case of `CCCCC(=O)Nc1ccc(C(=O)Nc2cc(C(F)(F)F)ccc2Cl)cc1` it was 5.23%; in that of `COc1ccccc1N1CCN(C(=O)c2cc(=O)c3cc(C)cc(C)c3o2)CC1`, 56.9% (active). To `Cc1ccc(S(=O)(=O)N2C[C@@H]3CCCC[C@@H]3[C@@H](C)[C@H]2c2cn(Cc3ccccc3)c3ccc(F)cc23)cc1` belongs 72.8% (active); to `CC(=NCc1ccco1)c1c(C(F)(F)F)[nH]n(-c2nc3ccccc3s2)c1=O`, -17.2%. To `COC(C[C@@H](O)C[C@H](O)[C@H](C)OCc1ccccc1)OC` belongs 7.28%; to `Cc1cccc(N2CC(C(=O)Nc3ccccc3N3CCCC3)CC2=O)c1C` (stereo not given), -3.8%; to `O=C(Nc1ccnn1C1CCN(Cc2cccc(OCCO)c2)CC1)C1CCCC1`, 10.8%.

With `COc1ccc(CS(=O)/C(Cl)=C(/Cl)C(=O)Nc2ccc(OC)nc2)cc1` (stereo not given), the inhibition was 68.1% (active). Consider `Cc1nn(C(C)C(=O)NCCC2=CCCCC2)c(=O)c2nn(-c3ccccc3)c(C)c12` (stereo not given), for which the inhibition was 3.02%.

With `CCCc1nc(N)nc2c1C(=O)CC(C)(C)C2`, the inhibition is 77.6% (active). For `Cc1ccc(NC(=O)c2ccc(CSc3ncnc4nc[nH]c34)cc2)c(C)c1`, the inhibition is -3.19%. In the case of `CCN(CC)S(=O)(=O)c1ccc(N(C)Cc2cccc(OC)c2OC)nc1`, the inhibition was 1.8%. To `COc1ccc(C2=NS(=O)(=O)N(C)C(C(=O)N3CCCCC3)=C2)cc1` belongs 14.7%; to `Cc1c(NC(=O)CSc2cccc3cccnc23)c(=O)n(-c2ccccc2)n1C`, 8.55%. In the case of `Cc1cc(C(=O)NCCc2ccc(Cl)cc2)n(-c2ccccc2)n1`, the inhibition was -16.3%.

For the origin of these results see PubChem BioAssay AID588413 (Sanford-Burnham Center for Chemical Genomics, 2011).
